# Shown are actives, neighbours in structure and some others; about 19% of the full set was active somewhere.
# DT40 TDP1 no CPT = qHTS for Inhibitors of human tyrosyl-DNA phosphodiesterase 1 (TDP1): qHTS in cells in absence of CPT; DT40 Tdp1-/- hTDP1 cells, no CPT, ATP luminescence, 48 h; Potency, µM (highest dose often 46.2 µM), for inactives: top-dose activity change, negative = growth inhibition, usual class: inhibitors; hit rate 15% among 420,000; AID 686978, 2013; note: potency is the fitted concentration of half-maximal effect; nearly all actives have a fitted effect of over 55% in size
#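 Compound effects on proliferation are scored in DT40 Tdp1-/-;hTDP1 cells in the absence of CPT. ATP levels (CellTiter-Glo luminescence) are recorded after a ≥48 hr, 37 °C incubation.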
# DT40 TDP1 CPT = DT40-hTDP1 cell growth loss with CPT; chicken DT40 Tdp1-/-;hTDP1 cells + 20 nM CPT, ATP luminescence, 48 h; Potency, µM (highest dose often 46.2 µM), for inactives: top-dose activity change, negative = growth inhibition, actives largely listed as inhibitors; hit rate 12% among 420,000; AID 686979; note: potency is the fitted concentration of half-maximal effect; nearly all actives have a fitted effect of over 55% in size
#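 Cell growth measured by CellTiter-Glo luminescence after a minimum 48 h, 37 C compound exposure with 20 nM CPT in Tdp1-knockout DT40 cells stably expressing hTDP1, seeded 400/well; qHTS titration format.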
# IL-1B inflam inh = inhibitors of inflammasome signaling (IL-1 beta secretion) | THP-1 LPS/ATP IL-1B secretion, AlphaLISA, 16 h; stronger effect = lower value | activity change, % at 57.5 µM | hit rate 4.7% among 360,000 | AID 743279; in the data active = activity change below about -50%; inconclusive = mostly about -30% to -49%
#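 THP-1 cells pretreated 1 hr with compounds (up to 57.5 uM final), then stimulated with LPS (250 ng/mL final) plus ATP (1.25 mM final); secreted IL-1B measured by AlphaLISA after 16 hr, decreased signal indicating inhibition.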
# HT1080-NT tox = kills 2HG-producing HT-1080-NT fibrosarcoma cells; HT-1080-NT fibrosarcoma viability, CellTiter-Glo ATP luminescence, 48 h; Potency, µM (doses to about 46.1 µM), for inactives: at the highest dose activity, negative = less viability, hits mostly cytotoxic; hit rate 1.6% among 360,000;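 note: NT is the 2HG producing partner of a matched IDH1 knockdown line; potency is the fitted concentration of half-maximal effect; 0% = DMSO-treated cells and -100% = media-only wells without cells; nearly all actives have a fitted effect of over 55% in size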
#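 Viability of the 2HG-overproducing fibrosarcoma line after 48 hours of compound exposure at 37 degrees C was determined by luminescence with CellTiter-Glo, and concentration-effect curves were then fitted and categorized.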
# HT1080 IDH1KD tx = HT-1080 IDH1 knockdown cell toxicity (counter line); HT-1080 IDH1 knockdown viability, ATP luminescence, 48 h; Potency, µM (top dose mostly 46.1 µM), for inactives: at the highest dose activity, negative = toxicity, most hits filed as cytotoxic; hit rate 2% among 360,000; AID 686971;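 note: potency is the fitted concentration of half-maximal effect; 0% = DMSO wells and -100% = cell-free medium wells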
#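 After a 2 h attachment period, IDH1KD HT-1080 cells took pin-transferred compound for 48 h at 37 °C; ATP-based luminescence after 10 min room-temperature reagent incubation reported viability.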
# * hit, by the source's call; ? = inconclusive; nt = no result given; [ ] = remark or other dose. Unless noted, calls come from the whole dose curve; as a rule, active = well fitted curve in the direction sought with a large enough effect; inconclusive = small, poorly fitted or top-dose-only effect, or another doubt; inactive = no such curve, though single readings can be large; an effect the other way counts as inactive or inconclusive. Unless noted, % is set by controls: 0 for no effect and ±100 for the full control effect.
SMILES,DT40 TDP1 no CPT,DT40 TDP1 CPT,IL-1B inflam inh,HT1080-NT tox,HT1080 IDH1KD tx
CCC(C)NCCCCOc1cc(C)cc(C(C)C)c1 (stereo not given),18µM*,?,-12,?,?
O=C(c1cccs1)c1c[nH]cc1-c1ccccc1,-20%,-6%,-57*,-2%,-4%
Fc1ccc(COc2cccc(CNCc3ccncc3)c2)cc1,8.2µM*,?,-11,0%,-16%
CN(Cc1nc2ccccc2c(=O)[nH]1)C(=O)c1cccc(NC(=O)c2cccs2)c1,?,?,3,11%,-1%
O=c1[nH]c(O)c(C=Nc2ccc(Cl)cc2Cl)c(=O)[nH]1,8%,13%,4,5%,3%
Cn1cc(-c2cc3n(n2)CCC(=O)N3CCCC(=O)Nc2ccccc2Cl)c2ccccc21,18µM*,18µM*,nt,nt,nt
COc1ccc(CCNc2nc3c(-c4cccc(C)c4)nnn3c3ccccc23)cc1OC,-3%,22%,nt,nt,nt
COc1cccc(-c2cc(NC=O)c3ncc(-c4cccc(C(=O)N(C)C)c4)n3c2)c1,?,?,-12,?,?
CC1CCCN(c2ccc(C(=O)Nc3ccc4c(c3)OCO4)cc2[N+](=O)[O-])C1 (stereo not given),21µM*,?,-66*,-10%,?
CCN1CCN(CCNC(=O)c2ccc(/C=C3/Sc4ccccc4N(Cc4ccccc4C)C3=O)cc2)CC1,?,?,23,15µM*,21µM*
Cc1ccccc1Sc1ccc(N)cn1,-16%,-3%,0,2%,-2%
Cc1ccccc1C(=O)OCC(=O)Nc1cccc(S(=O)(=O)NC2=NCCC2)c1,19%,2%,-12,8%,2%
O=C(CSc1nnc(COc2ccc3c(c2)CCCC3)o1)Nc1ccc(F)cc1,-18%,-15%,-2,-3%,-1%
COc1ccc(NC(=O)c2cc3cc(C)ccc3[nH]2)cc1,-18%,-21%,nt,nt,nt
COCC(=O)NCc1nc2cccnc2n1Cc1ccc(F)cc1,-1%,14%,nt,nt,nt
COc1ccc(C(=O)N2CCN(c3cnn(-c4ccccc4)c(=O)c3Cl)CC2)cc1,?,-20%,0,-18%,-16%
O=C(NCCc1ccc2c(c1)OCCO2)c1cc(F)cc(F)c1,16µM*,21µM*,4,-23%,-19%
CCc1cc(C(c2cccc(OC)c2)N2CCOCC2)c(NC(=O)c2ccccc2)s1 (stereo not given),15µM*,?,?,-27%,?
O=C(c1cc(-c2cccnc2)nc2ccccc12)N1CCN(S(=O)(=O)c2cccs2)CC1,23µM*,?,5,-11%,-7%
Cc1ccc2nc(-c3cccc(NC(=O)CSc4ccc(Cl)cc4)c3)oc2c1,9.2µM*,26µM*,nt,nt,nt
Cc1c(Cl)cc(-n2cnnn2)cc1[N+](=O)[O-],-29%,-29%,35,-1%,-9%
COc1ccc(Cl)cc1NC(=O)CN(C)C(=O)CN1C(=O)NC(C)(c2ccc3ccccc3c2)C1=O (stereo not given),15µM*,?,-53*,?,?
Cc1nc(C)c(N)c(=O)[nH]1,4%,17%,15,1%,0%
COc1ccc(CN2C(=O)CSCC2(C)C(=O)Nc2c(C)cccc2C)cc1 (stereo not given),-28%,-5%,12,13%,18%
Cc1ccc(NC(=C(C#N)C#N)c2ccccc2)cc1,12µM*,?,2,-1%,-11%
SMILES,DT40 TDP1 no CPT,DT40 TDP1 CPT,IL-1B inflam inh,HT1080-NT tox,HT1080 IDH1KD tx
O=c1c2ccccc2ncn1-c1ccccc1C(F)(F)F,-10%,-15%,13,3%,-2%
O=C(CCCn1c(=O)c2cccn2c2cccnc21)Nc1ccccc1Br,?,-14%,nt,nt,nt
Cc1cc(C)n(-c2nc(NCCC(C)C)c3c4c(sc3n2)COC(C)(C)C4)n1,16µM*,9.2µM*,-2,19%,10%
CC[C@H](C)[C@H](NC(=O)[C@H](C)NC(=O)[C@H](CC(N)=O)NC(=O)[C@H](CCCCN)NC(=O)[C@H](Cc1ccccc1)NC(=O)[C@H](CC(C)C)NC(=O)[C@@H](NC(=O)[C@@H](NC(=O)[C@H](CC(C)C)NC(=O)[C@@H]1CCCN1C(=O)[C@@H](NC(=O)[C@H](CCC(N)=O)NC(=O)[C@H](CO)NC(=O)[C@H](CCCCN)NC(=O)[C@H](CCC(=O)O)NC(=O)[C@H](CO)NC(=O)[C@@H](NC(=O)[C@H](CCSC)NC(=O)[C@H](Cc1ccccc1)NC(=O)CNC(=O)CNC(=O)[C@@H](N)Cc1ccc(O)cc1)[C@@H](C)O)[C@@H](C)O)C(C)C)[C@@H](C)O)C(=O)N[C@H](C(=O)N[C@@H](CCCCN)C(=O)N[C@@H](CC(N)=O)C(=O)N[C@@H](C)C(=O)N[C@@H](Cc1ccc(O)cc1)C(=O)N[C@@H](CCCCN)C(=O)N[C@@H](CCCCN)C(=O)NCC(=O)N[C@@H](CCC(=O)O)C(=O)O)[C@@H](C)CC,4%[4.12 µM],-2%[4.12 µM],nt,nt,nt
Cc1ccc(Sc2ncccc2NC(=O)c2ccccc2Cl)cc1,-9%,-2%,-4,-15%,-12%
Cc1cc(SCC(=O)N2CCCC2=O)nc2ccccc12,-6%,11%,21,-4%,-4%
CS(=O)(=O)Nc1ccc(C(=O)N2CCN(c3ccccc3)CC2)cc1,-15%,-19%,15,5%[9.24 µM],7%
COC(=O)C(Cc1ccc(OC(=O)c2ccc(Cl)cc2)cc1)N1Cc2ccccc2C1=O (stereo not given),?,?,-4,-4%,-3%
COc1cc(C(O)c2nc(-c3ccc(C)c(C)c3)cs2)ccc1F (stereo not given),?,?,-4,?,?
CCOC(=O)c1sc(NC(=O)Nc2ccccc2)cc1C,26µM*,23µM*,-117*,?,?
CCOC(=O)c1c(C)oc2nc(C)nc(NCCc3ccc(OCC)cc3)c12,5.2µM*,6.5µM*,nt,nt,nt
COc1ccc(OCCOC(=O)C(C)NS(=O)(=O)c2ccc(NC(C)=O)cc2)cc1 (stereo not given),?,-15%,-77*,-15%,?
Cc1nn2c(=O)cc(COC(=O)c3ccc(NC(=O)c4cccs4)cc3)nc2s1,15µM*,16µM*,nt,nt,nt
CCCn1cnc2c(SCc3ccccc3)nc(N)nc21,?,3%,-21,-1%,-13%
CCc1ccccc1NS(=O)(=O)c1cc(Br)cc2c1N(C(=O)C1CC1)CC2,18µM*,16µM*,nt,nt,nt
O=c1c2ccccc2n2c(-c3ccc(Cl)cc3)nnc2n1CCc1ccccc1,18µM*,?,nt,nt,nt
NC(=O)c1cc(-c2ccccc2)nc(N2CCOCC2)n1,12µM*,21µM*,-50*,?,?
COc1cc(/C=N/NC(=O)c2nc(-c3ccccc3)n(-c3ccccc3)n2)ccc1O,-23%,5%,-3,-4%,7%
COc1ccc(N2CCN(Cc3cc4c(cc3Br)OCCO4)CC2)cc1,?,?,-68*,-16%,-17%
